In PubChem BioAssay (EPA / NIEHS):
Active and inactive are the calls of the source. How the source made its calls: active means hit-call score of the fitted dose curve at least 0.9, where 1 is the maximum; inactive means score below 0.9.

Each molecule was assayed on Ezrin (EZR), EZR (gene 7430) (assay: LTEA_HepaRG_EZR: Life Technologies and Expression Analysis (LTEA) Assay for Ezrin (EZR) using HepaRG (AID 2283491)). Conditions: mRNA level, 48 h; actives raise or lower the signal.
Protocol: It is a marker of Cellular remodeling.Data from the assay component LTEA_HepaRG_EZR was analyzed into 1 endpoint. This assay endpoint, LTEA_HepaRG_EZR, was analyzed with bidirectional fitting relative to DMSO as the negative control and baseline of activity. Using a type of inducible reporter, measures of mRNA induction for gain or loss-of-signal activity can be used to understand regulation of transcription factor activity. To generalize the intended target to other relatable targets, this assay endpoint is annotated to the membrane protein intended target family, where the subfamily is Cellular remodeling.
A total of 1060 chemcials from the ToxCast library were tested in eight-point concentration-response experiments. Cell culture and cytotoxicity assays were conducted at Thermo Fisher Scientific's Custom Services facility (Madison, WI). A single lot of human HepaRG cells (Thermo Fisher Scientific, Frederick, MD) was used for the cell culture experiments. 96-well format collagen type I coated plates of human HepaRG cells were prepared using established methods. Briefly, cryopreserved HepaRG cells were thawed, plated at a density of approximately 100,000 cells/well in HepaRG Thaw, Plate, and General Purpose media (HPRG770, Thermo Fisher Scientific), and incubated for 48 hours. 0.5% DMSO was selected as vehicle control to balance the requisite need of DMSO in HepaRG cultures to maintain differentiation (for example, baseline metabolism, proportions of hepatocytes vs. cholangiocytes), while enabling further hepatic receptor pathway activation (for example, PXR and CAR) in response to chemical exposure. 48 hours after plating, the culture medium was replaced with HepaRG Serum-Free Incudtion Media. Cells were exposed to each test chemical in duplicate and maintained in CO2 incubators for another 48 hours. Chemical plates were thawed to room temperature and 200x concentrations of treatment groups were prepared. 8-point conentration-reponse curves were made with the highest exposure at 100 uM, followed by half-log dilutions, all in 0.5% DMSO. Each test plate contained variouse controls, induction positive controls (1mM phenobarbital), cytotoxicity positive controls ([…] aflatoxin B1), vehicle controls (0.5% DMSO), and total lysis controls (0.5% DMSO). Cell morphology images were taken using an Essen IncuCyte FLR automated microscope, with six 96-well plates imaged in about 24 minutes. Images were captured and exported and JPEG files. Spent culture media was transfered to black-well plates for the LDH assay, and remaining media was sorted at -80 C for later use. Cells were treated with RLT buffer and frozen until shipped for gene expression analysis. Total RNA was isolated from the cell suspension in 75 uL of Buffer RLT (Qiagen, Germantown, MD 20874) by Quintiles/Expression Analysis (Durham, NC) using a custom isolation procedure. Total RNA from each plate well was transferred to a preamplification plate. Fluidigm's 96.96 Dynamic ArrayTM (Fluidigm, Amsterdam, the Netherlands) technology was used for gene expression analyses by quantitative reverse transcription polymerase chain reaction (qRT-PCR, performed by Quintiles/Expression Analysis, Durham, NC)89. Standard TaqManTM Assays (Applied Biosystems/ThermoFisher Scientific, Foster City, CA) were used to assess the expression of 93 genes selected based on their selectivity and sensitivity to important hepatic receptors known to be modulated by environmental chemicals; importance in human hepatocyte functionality; and hepatotoxicity. Three "housekeeping" endogenous control genes were also included and used for normalization: actin beta (ACTB), Glyceraldehyde 3 phosphate dehydrogenase (GAPDH) and RNA Polymerase II Subunit A (POLR2A). qRT-PCR was conducted according to the manufacturer's protocol.

outcome, inactive:
N=C(N)c1ccc(OCCCCCOc2ccc(C(=N)N)cc2)cc1
CC(=O)Nc1ccc(O)cc1
CCCCCCCCCCCCOS(=O)(=O)O
CCCCC(CC)C(=O)O (stereo unspecified)
OCC(CO)(CBr)CBr
CN(C)CCOC(c1ccccc1)c1ccccc1
O=C1NS(=O)(=O)c2ccccc21
CS(=O)(=O)c1ccc([C@@H](CC2CCCC2)C(=O)Nc2cnccn2)cc1Cl
CCC(C)c1ccccc1O (stereo unspecified)
CCCCC=O
CN(Cc1cnc2nc(N)nc(N)c2n1)c1ccc(C(=O)N[C@@H](CCC(=O)O)C(=O)O)cc1
O=C(CCCN1CCC(O)(c2ccc(Cl)cc2)CC1)c1ccc(F)cc1
O=C(c1ccccc1)c1ccccc1
CCCCCCCCCCCCCCC

AC50, active:
Cc1[nH]nc2c1N=C(c1ccccc1Cl)c1cc([N+](=O)[O-])ccc1N2 1.38 µM
CCCCc1oc2ccccc2c1C(=O)c1cc(I)c(OCCN(CC)CC)c(I)c1 58.2 µM
